Shown are actives, neighbours in structure and some others; about 0.64% of the full set was active somewhere.
EPAC2 antag = EPAC2 (human) antagonism | Q8WZA2 | EPAC2 GEF exchange of Rap1B-BODIPY-GDP, fluorescence | Potency, µM (doses to about 114 µM), for the others: at the highest dose activity, negative = inhibition, actives largely listed as inhibitors | 360,000 compounds, 0.18% hits | AID 720708; note: potency is the fitted concentration of half-maximal effect; % is set by controls: 0 for no effect and ±100 for the full control effect; nearly all actives have a fitted effect of over 45% in size
EPAC1 ag = EPAC1 (human) agonism; O95398; EPAC1 agonist qHTS, biochemical assay; response scale: 100% = response to 6.5 mM cAMP; Potency, µM (top dose mostly 154 µM), for inactives: at the top dose activation, hits mostly activators; 360,000 compounds, 0.073% hits; AID 720707; note: potency is the fitted concentration of half-maximal effect; nearly all actives have a fitted effect of over 60% in size
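Multi-concentration qHTS readout: loss of Rap1B-bound BODIPY-GDP fluorescence driven by 100 nM EPAC1 with excess GDP (50 uM), monitored kinetically at room temperature; agonist response expressed relative to 6.5 mM cAMP.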
PKM2 act = increases activity of human pyruvate kinase M2; P14618; purified PKM2, Kinase-Glo ATP luminescence, activation; response scale: 0% is enzyme alone, no compound; Potency, µM (doses to about 57.5 µM), for the others: top-dose activation, hits mostly activators; 260,000 compounds, 0.34% hits; note: potency is the fitted concentration of half-maximal effect; % is set by controls: 0 for no effect and ±100 for the full control effect; nearly all actives have a fitted effect of over 55% in size
Target sequence (P14618 whole entry, looked up): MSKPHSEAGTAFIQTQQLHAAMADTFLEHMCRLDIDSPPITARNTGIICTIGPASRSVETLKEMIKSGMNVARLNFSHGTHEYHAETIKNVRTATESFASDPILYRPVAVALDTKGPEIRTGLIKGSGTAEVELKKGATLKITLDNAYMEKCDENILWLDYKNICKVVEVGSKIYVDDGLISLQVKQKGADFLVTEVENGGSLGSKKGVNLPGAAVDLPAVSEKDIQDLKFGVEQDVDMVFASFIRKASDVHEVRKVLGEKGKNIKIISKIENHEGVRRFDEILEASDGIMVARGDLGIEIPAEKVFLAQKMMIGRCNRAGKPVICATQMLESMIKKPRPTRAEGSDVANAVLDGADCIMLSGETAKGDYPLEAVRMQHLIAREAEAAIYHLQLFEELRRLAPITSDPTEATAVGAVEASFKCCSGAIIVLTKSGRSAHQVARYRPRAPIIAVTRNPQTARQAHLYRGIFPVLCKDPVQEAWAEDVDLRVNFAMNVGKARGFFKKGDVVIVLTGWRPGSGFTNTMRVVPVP
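Kinase-Glo luminescence reports ATP generated from ADP (0.1 mM) and PEP (0.5 mM) by purified hPK-M2 after 1 h at room temperature, pH 7.2 imidazole buffer; intermediate enzyme activity allows detecting inhibitors and activators.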
EPAC1 antagonist = blocks human EPAC1 exchange factor; O95398; EPAC1 GEF assay, Rap1b-BODIPY-GDP exchange fluorescence; Potency, µM (highest dose often 115 µM), without a hit: at the highest dose activity change, negative = inhibition, actives largely listed as inhibitors; 360,000 compounds, 0.14% hits; AID 720709;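 note: potency is the fitted concentration of half-maximal effect; plate controls were vehicle for no effect and positive control for full effect; nearly all actives have a fitted effect of over 50% in size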
EPAC2 agonist = agonists of human EPAC2 (RAPGEF4) | AID 720711 | Potency, µM (top dose mostly 154 µM), without a hit: at the top dose activation, most hits filed as activators | 360,000 compounds, 0.079% hits | EPAC2 activation, biochemical qHTS; response scale: 100% = 6.5 mM cAMP response | Q8WZA2; note: potency is the fitted concentration of half-maximal effect; nearly all actives have a fitted effect of over 50% in size
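Fluorescence exchange assay: 100 nM EPAC2 with 250 nM RAP1B-BODIPY-GDP and 50 uM GDP; compounds tested as a concentration-titration series (qHTS). Loss of Rap1-bound BODIPY-GDP fluorescence read at 480/540 nm; data normalized to 6.5 mM cAMP.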
IL2 activator = IL-2 activation. activation, % (series mostly up to about 46 µM). 360,000 compounds, 0.065% hits. IL-2 activation reporter assay, cell-based qHTS; stimulated with anti-CD3/CD4/CD28 beads; in transgenic mouse T cells; in the data active = activation above about 50%; inconclusive = mostly about 30% to 49%; note: 0% is about no effect
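Using fluorescent plate cytometry, EGFP and DsRed are detected in transgenic mouse T cells stimulated 18 h at 37 degrees C with antibody-coated beads after 60 min compound pretreatment.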
Active calls of the source: *; i = inactive; ? = inconclusive; . = not tested or not shown; [ ] = another dose, or the depositor's remark. Unless noted, calls come from the whole dose curve; as a rule, active = well fitted curve in the direction sought with a large enough effect; inconclusive = small, poorly fitted or top-dose-only effect, or another doubt; inactive = no such curve, though single readings can be large; an effect the other way counts as inactive or inconclusive.

SMILES | EPAC2 antag | EPAC1 ag | PKM2 act | EPAC1 antagonist | EPAC2 agonist | IL2 activator
C/C=C/C=C/C(=O)N1CC2(CC(c3cccc(NC(=O)CCCCC)c3)=NO2)C[C@H]1C(N)=O (some centres not stated) | -7% | -12% | 7.9µM* | -3% | -8% | 1
COc1ccc(NC(=O)CCCNC(=O)c2ccc(Cl)cc2)cc1S(=O)(=O)N1CCOCC1 | 3% | 4% | . | -10% | 11% | 0
O=C(NCCc1ccccc1)c1ccc2nc(-c3ccco3)c(-c3ccco3)nc2c1 | -3% | 16% | 6% | ? | 11% | -2
O=C(NCc1cccc(F)c1)c1cccc2c1C(=O)c1ccc(N3CCC(Cc4ccccc4)CC3)cc1S2(=O)=O | 117% | -69% | . | 113% | -75% | ?
Cc1cc(SCC(=O)OCC(=O)N2CCN(C(=O)c3ccco3)CC2)c(C)cc1Br | -9% | 12% | 25µM* | -7% | 7% | -4
C/C(=N\Nc1ncc(Cl)cc1Cl)c1ccccn1 | -11% | 25% | 8% | 13% | 6% | 71*
CC(=O)c1ccc(Nc2cc(C)nc3c(C)cc(C)cc23)cc1 | -19% | 6% | -3% | 1% | 25% | 0
COc1ccc(/C=N/NC(=O)c2cc(O)c(O)c(O)c2)cc1Cn1cc([N+](=O)[O-])cn1 | -5% | 3% | -4% | 32µM* | 1% | 1
CCCCCOC(=O)c1[nH]c2c(c1C)C(=O)CC(c1ccco1)C2 (configuration not stated) | -7% | -5% | 16µM* | -24% | -8% | -4
CCNc1nc(NCC)nc(OCCOC(=O)c2ccccc2)n1 | -7% | 6% | 14µM* | -3% | -3% | -2
CC(=O)c1sc(NC(=O)C2CCCN2S(=O)(=O)c2ccccc2F)nc1C (configuration not stated) | -2% | 5% | . | 3% | 6% | 0
O=C1CCc2cc(NS(=O)(=O)c3ccc([N+](=O)[O-])cc3)cc3c2N1CCC3 | 4% | -11% | . | 15% | 0% | 1
COc1ccc(C2N(c3ccc(Cl)cc3)N=C(C(C)=O)N(C)N2C(C)=O)cc1 (configuration not stated) | 20µM* | 5% | -1% | 6% | 13% | 0
CC(C)c1cc(=O)oc2c3c4c(cc12)CCCN4CCC3 | -6% | 16% | 14% | -2% | 18% | 4
O=C(N/N=C/c1c(O)n(-c2ccccc2Cl)c(=O)c2ccccc12)C1COc2ccccc2O1 (configuration not stated) | 14% | 14% | -1% | 10µM* | -5% | -1
O=C(O)c1ccccc1NS(=O)(=O)c1ccc(NN=Cc2cccc(Cl)c2)c([N+](=O)[O-])c1 | ? | -3% | . | 50µM* | -8% | -2
CN(CCO)c1ccc2c(c1)OC[C@H](Cc1ccccc1)NS2(=O)=O | 8% | 2% | . | 7% | 9% | 0
Cn1c2c(c(=O)n3ncnc13)CCCC2 | 12% | -3% | 1% | -14% | 5% | 0
COC(=O)c1[nH]c2cc(OC)c(OC)cc2c1/C=N/Nc1ccccc1 | -2% | -7% | . | -3% | -78% | 532*
CCOc1ccc(N(CC(=O)NCCSCc2ccccc2)S(=O)(=O)c2ccccc2)cc1 | -11% | 2% | -2% | -3% | 13% | 1
CN1/C(=C\C=C2/C(=O)Oc3ccccc3C2=O)C(C)(C)c2ccccc21 | i | 79µM* | -10% | i | 79µM* | 80*
O=C(N/N=C/c1ccc(Sc2ccccn2)o1)c1cc2ccccc2cc1O | 1% | 1% | 6% | 56µM* | 1% | 1
Cn1cnc(CCNC(=O)C[C@H]2CC[C@@H]3[C@H](COC[C@H](O)CN3C(=O)C3CCCC3)O2)c1 | 7% | 2% | . | 9% | 2% | 2
C[C@@H]1CN([C@H](C)CO)C(=O)CCCn2nncc2CO[C@H]1CN(C)Cc1ccc2cccnc2c1 | 10% | -8% | . | -1% | 13% | -2
CC(C)CCn1c(Oc2ccccc2Cl)nc2c1c(=O)n(C)c(=O)n2C | 32µM* | 1% | 1% | -12% | 0% | 0
SMILES | EPAC2 antag | EPAC1 ag | PKM2 act | EPAC1 antagonist | EPAC2 agonist | IL2 activator
CC(=O)c1cccc(N=c2scc(-c3ccc(S(=O)(=O)N4CCOCC4)cc3)n2CCO)c1 | -17% | 18% | 10% | -14% | 13% | -1
CCOc1ccc(CC(=O)Nc2cc(=O)n(C)c(=O)n2C)cc1 | 10% | -7% | ? | 14% | 4% | 2
O=C(NCc1ccc(OC(F)(F)F)cc1)c1cccc2c1C(=O)c1ccc(N3CCCC3)cc1S2(=O)=O | 79µM* | 8% | . | -9% | 100µM* | 0
O=C1CCc2cc(NS(=O)(=O)c3ccc([N+](=O)[O-])cc3)cc3c2N1CC3 | 10% | 79µM* | . | -8% | 5% | -1
O=C(O)Cn1cc(/C=c2/sc3nc4ccccc4n3c2=O)c2ccccc21 | 52% | -3% | 0% | ? | 13% | 166*
COC(=O)c1ccccc1NC(=O)Nc1c(C)n(C)n(-c2ccccc2)c1=O | 4% | 9% | 0% | 13% | -6% | -3
O=C(COC(=O)/C=C/c1ccc(F)cc1)NC1CCS(=O)(=O)C1 (configuration not stated) | 8% | -4% | . | -11% | -7% | 0
O=C(Oc1ccc(-c2nnco2)cc1)N1CCOCC1 | 8% | -2% | -6% | 7% | -3% | 0
Cc1cc(NC(=O)CSCC(=O)Nc2ccccc2Oc2ccccc2)no1 | -4% | 0% | . | -20% | -3% | -1
Nc1nccc(N2CCCCC2)n1 | 15% | -4% | . | 7% | 10% | -2
CC(=O)c1ccc(OCC(=O)Nc2c(C)nn(-c3ccccc3)c2C)cc1 | 21% | 0% | . | -18% | 5% | -1
CC1(C)CC2(CC(c3ccccc3F)c3ccc(O)c(O)c3O2)NC(=S)N1 (configuration not stated) | 3% | 4% | 2.8µM* | -3% | -4% | -2
O=c1oc2c3c4c(cc2c(C(F)(F)F)c1CCN1CCOCC1)CCCN4CCC3 | 60% | ? | 2% | 100% | 112µM* | 5
Cc1ccc(S(=O)(=O)N2CCN(C(=O)CCN3C(=O)c4ccccc4C3=O)CC2)cc1C | 1% | 9% | 5.6µM* | -10% | 21% | -2
N=c1c(C(=O)NCc2ccc(F)cc2)cc2c(=O)n3ccccc3nc2n1Cc1cccnc1 | -7% | -10% | -1% | -15% | 13% | 178*
Cc1ccc(/C(C#N)=C\c2ccc(N3CCOCC3)o2)cc1 | 0% | 11% | 2.8µM* | -3% | ? | 0

Source: PubChem
